ELG1 DNA repair: ELG1-dependent DNA repair inhibition. 330,000 compounds, 2.3% hits. Potency, µM (top dose mostly 46.1 µM), usual class: inhibitors. HEK293T ELG1-luciferase reporter, luminescence, 16 h; DNA damage induced by 5-fluorouridine. AID 504467; also: nearly all actives have a fitted effect of over 55% in size
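Overnight (16 hr) co-exposure of 2,000 cells/well to 5-fluorouridine and compound at 37 °C preceded detection. Luciferase was quantified via ONE-Glo luminescence; loss of signal denotes inhibition.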
RORg inh: inhibitors of mouse ROR gamma transcriptional activity. P51450. Drosophila S2 Gal4-RORgamma UAS-luciferase reporter, 20 h. Potency, µM (top dose mostly 53.6 µM), actives largely listed as inhibitors. 310,000 compounds, 5.4% hits; also: nearly all actives have a fitted effect of over 60% in size
Target sequence (P51450 whole entry, looked up, the tested form may be a part): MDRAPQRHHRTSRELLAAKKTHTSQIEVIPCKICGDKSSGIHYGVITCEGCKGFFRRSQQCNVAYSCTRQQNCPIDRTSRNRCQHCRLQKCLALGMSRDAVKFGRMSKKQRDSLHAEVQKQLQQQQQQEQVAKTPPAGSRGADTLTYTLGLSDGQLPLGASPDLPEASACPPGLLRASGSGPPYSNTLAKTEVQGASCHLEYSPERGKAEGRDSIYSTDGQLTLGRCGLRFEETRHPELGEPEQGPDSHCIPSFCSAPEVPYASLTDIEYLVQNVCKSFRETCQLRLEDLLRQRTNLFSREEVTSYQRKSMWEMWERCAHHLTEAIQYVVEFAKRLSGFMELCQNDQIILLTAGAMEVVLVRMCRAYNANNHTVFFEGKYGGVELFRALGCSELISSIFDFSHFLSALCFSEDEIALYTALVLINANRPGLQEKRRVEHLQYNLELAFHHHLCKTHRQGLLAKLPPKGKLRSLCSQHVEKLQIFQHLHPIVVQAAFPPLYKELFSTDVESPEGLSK
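A Gal4/UAS one-hybrid system in insect cells: metallothionein-promoter Gal4–ROR gamma fusion plus Photinus luciferase reporter. Copper sulfate 700 uM final, 20 hr ambient incubation, luminescent detection after 10 min with reagent.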
MCF10A rerep: induces DNA re-replication in MCF 10a normal breast cells. MCF 10A DNA re-replication, Hoechst nuclear intensity, 48 h. Potency, µM (doses to about 46.1 µM), actives largely listed as activators. 350,000 compounds, 2.9% hits. AID 624296; also: nearly all actives have a fitted effect of over 50% in size
VP16 counter: Gal4-VP16 reporter inhibition counter-screen; 310,000 compounds, 3.5% hits; AID 2546; Drosophila S2 Gal4-VP16 UAS-luciferase, luminescence, 20 h; Potency, µM (highest dose often 53.6 µM), most hits filed as inhibitors;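 also: Gal4-VP16 expression switched on by copper sulfate through the metallothionein promoter; nearly all actives have a fitted effect of over 50% in size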
SW480 rerep: DNA re-replication induction in SW480 cells; SW480 DNA re-replication, Hoechst DNA content imaging, 48 h; Potency, µM (highest dose often 46.1 µM), most hits filed as activators; 340,000 compounds, 1.8% hits; also: nearly all actives have a fitted effect of over 55% in size
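Hoechst fluorescence of nuclei (405 nm excitation, 500-530 nm emission) measured by plate-scanning imager after 48 hr compound exposure at 37 C; re-replication scored as increased number of nuclei with elevated intensity.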
A number is an active result; - = inactive; ? = inconclusive; . = no result shown; [ ] = dose if it differs, or a comment. Hits are enriched below; roughly 10% of the tested compounds scored in any of these assays. Calls follow the shape of the dose curve; as a rule, active = well fitted curve in the direction sought with a large enough effect; inconclusive = small, poorly fitted or top-dose-only effect, or another doubt; inactive = no such curve, though single readings can be large; an effect the other way counts as inactive or inconclusive.

SMILES	ELG1 DNA repair	RORg inh	MCF10A rerep	VP16 counter	SW480 rerep
CCc1cc2c(COC(=O)c3cccc(S(C)(=O)=O)c3)cc(=O)oc2cc1O	?	-	-	-	-
Cc1ccc(Nc2nc(=O)c3cccnc3s2)cc1	?	-	16µM	-	9.2µM
CC(C)CN1C(=O)C(=O)N(CC(=O)Nc2cccc(Cl)c2Cl)C1=O	-	.	-	.	-
CCOc1ccc(S(=O)(=O)Nc2cccc(C(=O)NCC3CCCO3)c2)cc1 (centres undefined)	-	.	-	.	-
COCCn1c(C)c(C)c2c(NCCc3ccccc3)ncnc21	?	?	-	?	-
CCCCCCSc1ccc(-c2nc3ccc(C)cn3c2NCc2ccccc2)cc1	?	.	?	.	-[9.22 µM]
O=S(=O)(CCc1ccccc1)c1nnnn1-c1ccccc1	.	-	.	-	.
O=S(=O)(c1ccccc1)N1CCN(c2nnc(-c3ccccc3)c3ccccc23)CC1	23µM	-	-	-	-
CC[C@@H]1C=C(C)C[C@H](C)C[C@H](OC)[C@H]2O[C@@](O)(C(=O)C(=O)N3CCCC[C@H]3C(=O)O[C@H](/C(C)=C/[C@@H]3CC[C@@H](O)[C@H](OC)C3)[C@H](C)[C@@H](O)CC1=O)[C@H](C)C[C@@H]2OC	8.2µM	?	?	-	?
CC(C)=C1CCC(C)CC1=O (centres undefined)	.	-	.	-	.
CC1CCN(C(=S)NC(=O)C2CCCCC2)CC1	?	13µM	-	?	-
CCOC(=O)/C(C#N)=C/c1ccc(OCC(=O)Nc2ccc(C)c(C)c2)c(OC)c1	-	-	-	-	-
CCOc1nc(Nc2ccc(OC)c(Cl)c2)nc(N2CCN(c3ccc(OC)cc3)CC2)n1	18µM	-	-	-	-
COc1ccc(C(=O)Nc2ccccc2C(=O)N/N=C/c2ccco2)cc1	?	2µM	-	10µM	-
C/C(=N/NC(=O)c1cc(C2CC2)[nH]n1)c1cccs1	?	11µM	?	10µM	-
COc1ccccc1NC(=O)N(C1CCCC1)C1CCN(C(C)=O)CC1	-	-	-	-	-
C#CC1(NC(=O)NC(=O)c2c(F)cccc2F)CCCCC1	-	-	-	-	-
O=C(c1ccc2c(=O)n(Cc3ccco3)c(=S)[nH]c2c1)N1CCN(c2ccccc2)CC1	-	?	-	-	-
Cc1ccc(C(=O)NCCc2ccc(F)cc2)s1	?	-	-	-	-
COc1cccc(-c2ccc3ncnc(NCc4cccnc4)c3c2)c1	5.17µM	?	-	?	-
CC(=O)Nc1ccc(S(=O)(=O)N2CCC(C(=O)O)CC2)cc1	-	-	-	-	-
O=C(O)c1cccc(N/N=C/C2=C(Cl)c3cc(Cl)ccc3SC2)c1	?	-	8.2µM	-	-
COc1ccc(OCc2nnc(SCC(=O)Nc3nnc(C4CC4)s3)n2C)cc1	-	-	?	-	?
COc1ccc(CCNC(=O)c2ccc3nc(N4CCCCC4)sc3c2)cc1OC	?	2.2µM	-	?	-
O=C(CSc1nc(-c2ccccc2)cc(C(F)(F)F)n1)NCc1ccco1	-	-	?	-	-
SMILES	ELG1 DNA repair	RORg inh	MCF10A rerep	VP16 counter	SW480 rerep
COc1cc(OC)cc(C2=Nn3c(nnc3-c3ccccc3OC)SC2)c1	.	-	.	-	.
Cc1cc(C)c(CSc2ncc(-c3ccc([N+](=O)[O-])cc3)[nH]2)c(C)c1	-	10µM	18µM	7.1µM	?
CCNc1nc(SC(C)C(=O)OC)nc(N(C)C)n1 (centres undefined)	-	-	-	-	-
O=C1c2ccccc2C(=O)N1Cc1ccc2c(c1)OCO2	-	-	-	-	-
COc1ccc([C@H]2CC(=O)C=C(c3c(OC)cccc3OC)C2)cc1	-	.	1.2µM	.	18µM
O=C(O)c1ccc(-c2sc(Nc3ccccc3)n[n+]2-c2ccc(F)cc2)cc1	-	-	-	-	-[9.22 µM]
CCCCOCCCNC(=O)CN1C(=O)c2ccccc2C1=O	-	-	3.7µM	-	-
CCOc1ccccc1NC(=O)c1ccc(S(=O)(=O)N2CCCCC2)cc1	-	?	-	-	-
O=c1c2ccccc2ccc2ccccc12	-	.	-	.	-
Cc1ccc(C)c(NC(=S)NC(C)C(c2cccs2)N2CCOCC2)c1 (centres undefined)	-	5µM	-	11µM	?

Screens from PubChem BioAssay.
